# Assay results as given in the supplement of paper PMC7411640.
# Where a name gives a salt, the structure may show the parent alone.
# System: MDA-MB-468
# Assay: phospho-S6 immunofluorescence (DAPI-normalised), per-plate z-score; higher = higher phospho-S6 signal (less pathway suppression)
# Conditions: 24 h
# Protocol: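 GPCR-targeted compound library (MedChemExpress HY-L006) tested on MDA-MB-468 PTEN-null TNBC cells in 384-well plates at 0.1, 1 or 10 uM, combined with vehicle, GDC0941 450 nM or lapatinib 1 uM, for 24 h. Phospho-S6 (S240/244) immunofluorescence normalised to DAPI and expressed as a per-plate z-score; values are the mean of biological triplicates.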
SMILES,phospho-S6 immunofluorescence (z-score) (co-treatment: GDC0941 450 nM),phospho-S6 immunofluorescence (z-score) (co-treatment: lapatinib 1 uM),phospho-S6 immunofluorescence (z-score) (co-treatment: vehicle)
CCN(CCCCOC(=O)c1ccc(OC)c(OC)c1)C(C)Cc1ccc(OC)cc1 (centres undefined) [Mebeverine (hydrochloride)] (compound 10 µM),0.43,0.05,-0.85
CC(=O)OCC(=O)[C@@]1(O)[C@H](C)C[C@H]2[C@@H]3CCC4=CC(=O)C=C[C@]4(C)[C@@]3(F)[C@@H](O)C[C@@]21C [Dexamethasone (acetate)] (compound 10 µM),0.07,0.45,1.18
COc1cc(NC(=O)c2ccccn2)ccc1Cl (compound 10 µM),-0.65,-0.21,0.28
CCc1c(C(=O)NCCc2ccc(N3CCCCC3)cc2)[nH]c2ccc(Cl)cc12 (compound 10 µM),-1.02,-0.3,0.27
CCOC(=O)N[C@@H]1CC[C@@H]2[C@@H](C1)C[C@H]1C(=O)O[C@H](C)[C@H]1[C@H]2/C=C/c1ccc(-c2cccc(F)c2)cn1 [Vorapaxar] (compound 10 µM),-5.92,-11.6,-9.84
CCN(CC)Cc1ccc(C(=O)N(CCc2ccccc2OC)[C@@H]2CCNC2)cc1 (compound 10 µM),0.19,0.1,0.12
CN(C)CCc1c[nH]c2ccc(CS(=O)(=O)N3CCCC3)cc12 [Almotriptan (malate)] (compound 10 µM),0.95,0.57,0.38
OCc1cc(C(O)CNCCCCCCOCCCCc2ccccc2)ccc1O (centres undefined) [Salmeterol (xinafoate)] (compound 10 µM),1.01,-2.27,2.28
CN(C)CCc1c[nH]c2ccc(C[C@H]3COC(=O)N3)cc12 [Zolmitriptan] (compound 10 µM),0.87,0.6,-0.48
O=C(NCCCN1CCC2(CC1)OCc1ccccc12)[C@H]1CCCN1Cc1ccccc1 (compound 10 µM),-1.61,-1.57,-0.4
NC(N)=Nc1nc(CSCC/C(N)=N/S(N)(=O)=O)cs1 [Famotidine] (compound 10 µM),-1.24,-0.34,-0.29
CCNC(=O)[C@@H]1CCCN1C(=O)[C@H](CCCNC(=N)N)NC(=O)[C@H](CC(C)C)NC(=O)[C@@H](CC(C)C)NC(=O)[C@H](Cc1ccc(O)cc1)NC(=O)[C@H](CO)NC(=O)[C@H](Cc1c[nH]c2ccccc12)NC(=O)[C@H](Cc1c[nH]cn1)NC(=O)[C@@H]1CCC(=O)N1 [Leuprolide (Acetate)] (compound 10 µM),0.41,-0.17,0.11
C[N+]1(C)CCC(OC(=O)C(O)(c2ccccc2)C2CCCC2)C1 (centres undefined) [Glycopyrrolate] (compound 10 µM),0.59,0.25,1.14
CCCCc1ccc(NS(=O)(=O)c2ccc(F)cc2)cc1 (compound 10 µM),-3.59,-8.48,-10.2
COc1ccc(/C=C/C(=O)Nc2ccccc2C(=O)O)cc1OC [Tranilast (trans-)] (compound 10 µM),0.32,-0.26,0.65
OCCOCCN1CCN(C2=Nc3ccccc3Sc3ccccc32)CC1 [Quetiapine (fumarate)] (compound 10 µM),-0.84,0.29,-0.03
CC(C)(C)C1CCC(N(Cc2ccc(C(=O)NCCC(=O)O)cc2)C(=O)Nc2ccc(OC(F)(F)F)cc2)CC1 (centres undefined) (compound 10 µM),-3.4,-4.75,-1.64
c1cc(CN2CCCNCCNCCCNCC2)ccc1CN1CCCNCCNCCCNCC1 [Plerixafor] (compound 10 µM),-0.31,0.01,0.2
CCCCc1ncc(/C=C(\Cc2cccs2)C(=O)O)n1Cc1ccc(C(=O)O)cc1 [Eprosartan (mesylate)] (compound 10 µM),0.37,0.05,0.01
CCN(CC)CC#CCOC(=O)C(O)(c1ccccc1)C1CCCCC1 (centres undefined) [Oxybutynin] (compound 10 µM),-0.77,0.75,-0.04
CC(C)Oc1ccc(-c2nc(-c3cccc4c3CC[C@@H]4NCCO)no2)cc1C#N [Ozanimod] (compound 10 µM),0.72,-0.62,-0.3
Cc1ccc(NC(=S)NNc2c([N+](=O)[O-])cc(C(F)(F)F)cc2[N+](=O)[O-])cc1Cl (compound 10 µM),0.79,-0.44,-0.73
CCCCCN(CCCOC)C(=O)C(CCC(=O)O)NC(=O)c1ccc(Cl)c(Cl)c1 (centres undefined) [Loxiglumide] (compound 10 µM),0.5,0.64,0.51
